Source: the supplement of paper PMC3334620
Over roughly 33,000 sequences, “E-score (-0.5 to 0.5)” has its median near -0.032; the highest 2% begin near 0.36. This excerpt belongs to a sample that is enriched for the highest values.

These sequences were tested against T1, Sko1 (UniProt Q02100) (assay: PBM E-score (8-mer binding enrichment) (E-score (-0.5 to 0.5)); higher = stronger / more preferred TF binding). Settings: protein concentration: 200 nM; construct: GST-full length.
T1 sequence: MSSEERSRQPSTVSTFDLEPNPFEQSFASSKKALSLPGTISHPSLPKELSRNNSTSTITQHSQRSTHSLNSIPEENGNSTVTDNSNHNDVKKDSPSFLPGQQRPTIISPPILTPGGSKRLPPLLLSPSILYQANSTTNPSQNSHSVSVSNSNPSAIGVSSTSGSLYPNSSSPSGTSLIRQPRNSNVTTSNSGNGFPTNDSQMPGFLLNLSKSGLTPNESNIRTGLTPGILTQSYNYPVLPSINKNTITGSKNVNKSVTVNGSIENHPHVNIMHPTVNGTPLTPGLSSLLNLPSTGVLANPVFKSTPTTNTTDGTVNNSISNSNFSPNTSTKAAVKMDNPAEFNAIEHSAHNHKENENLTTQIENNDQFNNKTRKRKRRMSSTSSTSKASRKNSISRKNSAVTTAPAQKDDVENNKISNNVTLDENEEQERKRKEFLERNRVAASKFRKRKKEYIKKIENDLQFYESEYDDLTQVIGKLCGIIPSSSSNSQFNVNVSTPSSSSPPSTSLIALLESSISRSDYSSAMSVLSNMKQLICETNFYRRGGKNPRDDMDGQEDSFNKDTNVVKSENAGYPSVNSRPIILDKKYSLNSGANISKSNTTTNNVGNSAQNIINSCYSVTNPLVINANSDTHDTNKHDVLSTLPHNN
How it was run: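 The E-score, a modified Wilcoxon-Mann-Whitney statistic, was computed by the Universal PBM Analysis Suite for every ungapped eight-base word pooled with its reverse complement. Scans behind it were normalised with masliner after bound GST-tagged yeast transcription factors were detected with fluorescent anti-GST. The proteins, at about 100-200 nM, had been applied to universal all-10-mer Agilent arrays made double-stranded by primer extension.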

Sequence | PBM E-score
CAGACCGC | -0.156
TAGAGAGA | -0.0704
ACGACGAC | 0.00819
AGCTCTTA | 0.0315
AACGTCTA | 0.239
GGCGTCAA | 0.235
CTTCGAAG | -0.208
AGATGTAA | 0.256
CTGTCGGC | -0.148
AGCGTATG | -0.0197
ACACGAGT | -0.0245
CATGACGG | 0.326
TAATTCGA | 0.198
ATCAGGTG | -0.0909
GCAACGAA | 0.148
GATCCACA | -0.0832
ACTACGCC | -0.00632
CAGTCATA | 0.0103
GTCACGGA | 0.126
GATACGTA | 0.48
CAGGCCGA | -0.182
ATAATACG | 0.376
CTCATAGA | 0.00332
CGTACATC | 0.244
CGAAACTC | -0.0389

Sequence | PBM E-score
GCCATCCC | -0.319
AAAACAGT | 0.0855
ACGCGTAA | 0.382
AAGATATT | 0.0367
TTTGCAAA | 0.0584
GCGTAGGA | 0.0517
AGCGTAAG | 0.0565
ACGATAGT | 0.295
CCGTAGCA | -0.064
CAACATTC | -0.167
TCCTTGCA | -0.292
ATCCTGTC | -0.0275
AACGTACA | 0.303
GTACATAA | 0.306
CCTATACC | -0.227
ACGTCAGC | 0.48
CGTACATA | 0.378
GATTACTA | 0.204
AAACGTTG | 0.112
TCGTACGA | 0.282
ATCTCTAC | 0.106
ATGCGTCC | -0.124
TAGATAGA | 0.0341
ATGGCAGG | -0.281
ACCTGAGC | 0.0188

Sequence | PBM E-score
GACACCAC | -0.0851
CGCTGTCC | -0.0275
GTGACAAA | 0.167
TAGTTCAA | 0.0959
CTAATTTA | 0.261
GAAAATGC | 0.0279
CTTCCTGC | -0.256
AGGCCCCG | -0.372
CAACGTTA | 0.257
CACACGGA | -0.167
CGAAGGGC | -0.104
CCGCGTCG | -0.127
CTAGAAGA | 0.0318
AATCGTCC | 0.0937
AGACGTCT | 0.271
ACGTTTTC | 0.396
AGGTAAGG | -0.0698
CGTTTTGC | 0.177
CCCTATGA | 0.0198
GGCTACAA | -0.0783
TGACGCCA | 0.453
AAATACGC | 0.315
AACACGTC | 0.401
ACGTTTGG | 0.296
AGAAGCAT | -0.0822

Sequence | PBM E-score
CGCTGACG | 0.389
GTGTTCTA | 0.0982
ATGTACAT | 0.32
ATAAGACG | 0.115
CATATGAC | 0.404
AAGACGTC | 0.419
AACTACGT | 0.455
AATGACGA | 0.476
CGTGCAAG | 0.0462
AAGCGTAA | 0.241
GTAGATTA | 0.269
TCACGACA | 0.212
ACCAACAA | 0.147
GACTGGCC | -0.338
ACAAACCG | -0.0685
CAAACGTG | 0.272
CATATTAG | 0.203
CTGCTACA | -0.0447
CGCATACA | 0.0477
CTGACGTC | 0.482
AAAAATCC | -0.162
AACACGTG | 0.395
AATGCCCT | -0.205
ATCATATA | 0.244
GAAATTAC | 0.323

Sequence | PBM E-score
ACCTGTGA | 0.115
ACTGCCTG | -0.0718
CACACGTA | 0.45
AAAGACGG | -0.111
ACGCCATC | 0.376
ATAATTAC | 0.376
CATTACGC | 0.409
CGCACGTC | 0.333
AATGATGA | 0.328
TGGCGTAA | 0.414
CCTGTTCG | -0.0292
CACTTTGG | -0.0531
ATCAGATC | -0.0621
CTAGGGAG | -0.148
ATACGTAC | 0.473
GGACATCA | 0.205
AAGAAAGG | 0.00665
AAGTACGC | 0.193
ATGGAGGG | -0.334
GACTTTTA | 0.0964
CCATTACC | -0.148
ACCAAGCT | 0.0443
ACGGAGCA | -0.116
AATGATGT | 0.427
CACCTTTC | -0.223

Sequence | PBM E-score
ACGTGCAT | 0.396
CGCAAGCA | 0.0501
CGTAACGA | 0.366
CCGTAAAC | 0.104
CTTACGCA | 0.427
ACGTTAGG | 0.244
CCTAACGC | 0.0788
CCGGCCGG | -0.373
AATACCGG | 0.00982
ACGTCACG | 0.486
AGTACTCG | 0.0859
AAGTTTTA | 0.142
AGGTCAAG | -0.193
TACGCATA | 0.368
CCCACGCA | 0.109
GTACGTCA | 0.491
CATACGTA | 0.485
CGTAAGAG | 0.376
CGGCATGA | 0.11
GTCATAGA | 0.406
ATGTCACG | 0.325
CAAGTACG | 0.135
GGTCAGAA | -0.206
ATATTACG | 0.465
CTGATCCC | -0.269

Sequence | PBM E-score
CAGCATCG | -0.332
AAATGGTG | 0.0316
CGTAAGAA | 0.349
GCGTAGAA | 0.178
CACGAATA | 0.265
CCAAGTGC | -0.285
AACCTTCT | -0.298
ACACGTAG | 0.433
ACGTTTTG | 0.393
CCTGCGTA | 0.315
AGTACGTA | 0.474
ATGTTTTG | 0.109
CCGACTGA | -0.162
GCGGAATA | 0.0622
AACGTTTA | 0.31
ACTTAGCG | 0.0634
GTGAAGGA | -0.0285
ACGCGTAT | 0.389
ACGTATAC | 0.463
TAGCGCGA | -0.0664
ATTTCGAA | 0.247
ACACCACG | 0.063
